Assays:
Assay in all cases: DAPPL (digital affinity profiling via proximity ligation, sequencing); 10 mM Tris-HCl pH 7.5, 50 mM NaCl, 1 mM DTT, 4% glycerol, room temperature, 30 min; GST-TFs on glutathione beads, 16-mer random dsDNA library, 0.1% formaldehyde crosslink after washing; high values mean tight binding
Conditions in all cases: protein: recombinant; tags: N-terminal GST; dsDNA, one strand shown
ERF = molecular target: T1, ERF (Homo sapiens, UniProt P50548 1-548)
T1 sequence: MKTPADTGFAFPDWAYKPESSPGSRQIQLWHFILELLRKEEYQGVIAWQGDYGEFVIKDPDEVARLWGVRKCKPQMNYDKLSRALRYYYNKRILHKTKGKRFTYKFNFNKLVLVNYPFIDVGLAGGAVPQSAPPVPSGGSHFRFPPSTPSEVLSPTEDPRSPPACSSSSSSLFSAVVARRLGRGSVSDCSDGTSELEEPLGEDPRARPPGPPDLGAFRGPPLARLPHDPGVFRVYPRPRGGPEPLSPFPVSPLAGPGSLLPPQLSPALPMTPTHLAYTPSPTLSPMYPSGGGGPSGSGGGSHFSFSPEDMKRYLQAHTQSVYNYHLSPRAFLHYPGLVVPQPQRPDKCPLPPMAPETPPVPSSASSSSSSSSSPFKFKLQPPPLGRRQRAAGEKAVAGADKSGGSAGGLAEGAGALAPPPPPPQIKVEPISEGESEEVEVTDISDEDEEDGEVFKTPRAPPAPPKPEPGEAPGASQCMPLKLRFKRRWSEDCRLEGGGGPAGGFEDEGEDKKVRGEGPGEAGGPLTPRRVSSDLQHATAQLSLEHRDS
How it was run: (§1)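 A tag-only sample was pooled with DNA-barcoded human transcription factors that had been expressed in yeast as GST fusions and captured on glutathione beads. The pools were incubated for 30 min at room temperature with 200 nmole of a random double-stranded 16-mer DNA library in Tris/NaCl/DTT/glycerol buffer, then washed, crosslinked with 0.1% formaldehyde, proximity-ligated (BsaI/T4 ligase, 1 h, 37 °C), PCR-amplified and sequenced on an Illumina NextSeq500. Binding signal is each hexamer's read frequency for a factor divided by its frequency for the tag-only sample.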

ETV3L = molecular target: T2, ETV3L (Homo sapiens, UniProt Q6ZN32 1-361)
T2 sequence: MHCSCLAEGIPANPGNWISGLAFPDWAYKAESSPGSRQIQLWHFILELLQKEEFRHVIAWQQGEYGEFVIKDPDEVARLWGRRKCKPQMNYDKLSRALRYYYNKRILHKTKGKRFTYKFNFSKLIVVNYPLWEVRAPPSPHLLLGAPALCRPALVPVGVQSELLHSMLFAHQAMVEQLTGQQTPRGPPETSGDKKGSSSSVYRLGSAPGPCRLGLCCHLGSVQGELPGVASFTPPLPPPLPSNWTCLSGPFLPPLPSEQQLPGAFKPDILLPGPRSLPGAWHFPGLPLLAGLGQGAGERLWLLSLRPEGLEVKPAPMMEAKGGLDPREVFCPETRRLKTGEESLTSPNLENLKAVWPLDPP
How it was run: as §1

ETS2 = molecular target: T3, ETS2 (Homo sapiens, UniProt P15036 1-469)
T3 sequence: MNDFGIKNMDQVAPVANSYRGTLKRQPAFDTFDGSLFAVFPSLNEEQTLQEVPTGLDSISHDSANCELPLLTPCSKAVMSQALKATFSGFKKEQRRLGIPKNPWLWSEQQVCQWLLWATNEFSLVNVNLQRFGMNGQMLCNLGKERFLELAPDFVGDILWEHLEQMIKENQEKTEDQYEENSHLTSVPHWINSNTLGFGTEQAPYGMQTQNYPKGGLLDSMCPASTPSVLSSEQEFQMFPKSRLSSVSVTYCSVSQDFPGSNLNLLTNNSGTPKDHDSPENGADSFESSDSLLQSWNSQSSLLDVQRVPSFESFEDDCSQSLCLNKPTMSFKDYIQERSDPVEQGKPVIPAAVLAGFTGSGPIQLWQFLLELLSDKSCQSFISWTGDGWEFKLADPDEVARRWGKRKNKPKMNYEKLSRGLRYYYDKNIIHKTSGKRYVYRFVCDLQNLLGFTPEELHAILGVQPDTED
How it was run: as §1

SPDEF = molecular target: T4, SPDEF (Homo sapiens, UniProt O95238 1-335)
T4 sequence: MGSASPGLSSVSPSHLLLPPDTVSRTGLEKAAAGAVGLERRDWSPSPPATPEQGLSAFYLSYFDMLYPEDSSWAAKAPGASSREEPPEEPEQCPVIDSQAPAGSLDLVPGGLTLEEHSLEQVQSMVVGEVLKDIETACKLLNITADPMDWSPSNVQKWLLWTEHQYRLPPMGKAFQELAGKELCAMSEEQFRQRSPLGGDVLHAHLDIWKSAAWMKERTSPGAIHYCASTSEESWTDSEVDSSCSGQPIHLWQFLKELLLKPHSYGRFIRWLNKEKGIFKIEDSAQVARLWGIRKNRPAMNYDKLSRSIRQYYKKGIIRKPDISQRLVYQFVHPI
How it was run: as §1

ETV7 = molecular target: T5, ETV7 (Homo sapiens, UniProt Q9Y603 1-341)
T5 sequence: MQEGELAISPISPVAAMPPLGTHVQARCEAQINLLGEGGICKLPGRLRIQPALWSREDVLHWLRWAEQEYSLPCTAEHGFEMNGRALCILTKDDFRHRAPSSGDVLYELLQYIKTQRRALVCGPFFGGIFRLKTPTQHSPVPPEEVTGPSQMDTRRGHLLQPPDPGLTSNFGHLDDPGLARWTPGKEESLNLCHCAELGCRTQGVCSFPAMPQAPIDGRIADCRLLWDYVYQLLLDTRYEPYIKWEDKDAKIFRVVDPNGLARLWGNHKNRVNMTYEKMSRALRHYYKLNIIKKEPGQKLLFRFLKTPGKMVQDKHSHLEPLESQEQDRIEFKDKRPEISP
How it was run: as §1

ELF5 = molecular target: T6, ELF5 (Homo sapiens, UniProt Q9UKW6-2 1-255)
T6 sequence: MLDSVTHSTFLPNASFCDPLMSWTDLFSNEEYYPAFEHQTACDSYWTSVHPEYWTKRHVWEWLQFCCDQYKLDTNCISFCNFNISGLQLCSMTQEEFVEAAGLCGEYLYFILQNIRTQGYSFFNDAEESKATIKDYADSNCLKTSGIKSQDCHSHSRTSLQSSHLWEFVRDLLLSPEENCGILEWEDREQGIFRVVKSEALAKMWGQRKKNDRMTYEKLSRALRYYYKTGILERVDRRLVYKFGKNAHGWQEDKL
How it was run: as §1

ETV3 = molecular target: T7, ETV3 (Homo sapiens, UniProt P41162-2 1-143)
T7 sequence: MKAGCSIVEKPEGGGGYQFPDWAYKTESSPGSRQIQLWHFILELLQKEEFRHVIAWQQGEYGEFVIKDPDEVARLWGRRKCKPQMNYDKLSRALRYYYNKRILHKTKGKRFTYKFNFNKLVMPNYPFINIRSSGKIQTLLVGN
How it was run: as §1

ETV6 = ETV6 (Homo sapiens, UniProt P41212 1-452)
How it was run: as §1

Sequence of ETV6 (P41212 whole entry): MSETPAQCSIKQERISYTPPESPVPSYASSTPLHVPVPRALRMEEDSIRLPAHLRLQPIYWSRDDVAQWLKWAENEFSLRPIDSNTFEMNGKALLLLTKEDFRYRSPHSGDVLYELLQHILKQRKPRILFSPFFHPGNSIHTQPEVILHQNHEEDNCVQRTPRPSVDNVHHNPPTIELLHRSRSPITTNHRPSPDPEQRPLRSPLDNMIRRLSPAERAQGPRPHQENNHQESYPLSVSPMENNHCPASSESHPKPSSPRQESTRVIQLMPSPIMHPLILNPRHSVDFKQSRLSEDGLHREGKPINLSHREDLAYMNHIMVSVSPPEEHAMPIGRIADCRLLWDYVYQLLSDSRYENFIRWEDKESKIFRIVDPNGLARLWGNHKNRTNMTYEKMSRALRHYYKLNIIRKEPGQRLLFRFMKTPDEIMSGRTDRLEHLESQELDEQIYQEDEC

Sequence	binding signal (ERF)	binding signal (ETV3L)	binding signal (ETS2)	binding signal (SPDEF)	binding signal (ETV7)	binding signal (ELF5)	binding signal (ETV3)	binding signal (ETV6)
TGACAC	1.3 fold enrichment (6-mer frequency, TF over GST control)	1.22 fold enrichment (6-mer frequency, TF over GST control)	1.24 fold enrichment (6-mer frequency, TF over GST control)	1.11 fold enrichment (6-mer frequency, TF over GST control)	1.28 fold enrichment (6-mer frequency, TF over GST control)	1.19 fold enrichment (6-mer frequency, TF over GST control)	1.21 fold enrichment (6-mer frequency, TF over GST control)	1.19 fold enrichment (6-mer frequency, TF over GST control)
TCGCAA	1.27 fold enrichment (6-mer frequency, TF over GST control)	1.1 fold enrichment (6-mer frequency, TF over GST control)	1.05 fold enrichment (6-mer frequency, TF over GST control)	1.09 fold enrichment (6-mer frequency, TF over GST control)	1.01 fold enrichment (6-mer frequency, TF over GST control)	1.06 fold enrichment (6-mer frequency, TF over GST control)	1.13 fold enrichment (6-mer frequency, TF over GST control)	1.09 fold enrichment (6-mer frequency, TF over GST control)
CCCATC	1.25 fold enrichment (6-mer frequency, TF over GST control)	1.15 fold enrichment (6-mer frequency, TF over GST control)	1.22 fold enrichment (6-mer frequency, TF over GST control)	1.07 fold enrichment (6-mer frequency, TF over GST control)	1.08 fold enrichment (6-mer frequency, TF over GST control)	1.21 fold enrichment (6-mer frequency, TF over GST control)	1.14 fold enrichment (6-mer frequency, TF over GST control)	1.1 fold enrichment (6-mer frequency, TF over GST control)
TACAAC	1.1 fold enrichment (6-mer frequency, TF over GST control)	1.11 fold enrichment (6-mer frequency, TF over GST control)	1.12 fold enrichment (6-mer frequency, TF over GST control)	1.17 fold enrichment (6-mer frequency, TF over GST control)	1.09 fold enrichment (6-mer frequency, TF over GST control)	1.09 fold enrichment (6-mer frequency, TF over GST control)	1.15 fold enrichment (6-mer frequency, TF over GST control)	1.11 fold enrichment (6-mer frequency, TF over GST control)
TTCACA	1.26 fold enrichment (6-mer frequency, TF over GST control)	1.21 fold enrichment (6-mer frequency, TF over GST control)	1.23 fold enrichment (6-mer frequency, TF over GST control)	1.25 fold enrichment (6-mer frequency, TF over GST control)	1.29 fold enrichment (6-mer frequency, TF over GST control)	1.12 fold enrichment (6-mer frequency, TF over GST control)	1.13 fold enrichment (6-mer frequency, TF over GST control)	1.13 fold enrichment (6-mer frequency, TF over GST control)
TTGCTA	1.37 fold enrichment (6-mer frequency, TF over GST control)	1.35 fold enrichment (6-mer frequency, TF over GST control)	1.33 fold enrichment (6-mer frequency, TF over GST control)	1.31 fold enrichment (6-mer frequency, TF over GST control)	1.37 fold enrichment (6-mer frequency, TF over GST control)	1.21 fold enrichment (6-mer frequency, TF over GST control)	1.28 fold enrichment (6-mer frequency, TF over GST control)	1.23 fold enrichment (6-mer frequency, TF over GST control)
GCGACC	1.13 fold enrichment (6-mer frequency, TF over GST control)	1.14 fold enrichment (6-mer frequency, TF over GST control)	1.19 fold enrichment (6-mer frequency, TF over GST control)	1.14 fold enrichment (6-mer frequency, TF over GST control)	1.06 fold enrichment (6-mer frequency, TF over GST control)	1.1 fold enrichment (6-mer frequency, TF over GST control)	1.1 fold enrichment (6-mer frequency, TF over GST control)	1.08 fold enrichment (6-mer frequency, TF over GST control)
CCTGTA	1.24 fold enrichment (6-mer frequency, TF over GST control)	1.22 fold enrichment (6-mer frequency, TF over GST control)	1.15 fold enrichment (6-mer frequency, TF over GST control)	1.36 fold enrichment (6-mer frequency, TF over GST control)	1.21 fold enrichment (6-mer frequency, TF over GST control)	1.43 fold enrichment (6-mer frequency, TF over GST control)	1.35 fold enrichment (6-mer frequency, TF over GST control)	1.18 fold enrichment (6-mer frequency, TF over GST control)
GGTTTC	1.49 fold enrichment (6-mer frequency, TF over GST control)	1.52 fold enrichment (6-mer frequency, TF over GST control)	1.52 fold enrichment (6-mer frequency, TF over GST control)	1.55 fold enrichment (6-mer frequency, TF over GST control)	1.38 fold enrichment (6-mer frequency, TF over GST control)	1.52 fold enrichment (6-mer frequency, TF over GST control)	1.46 fold enrichment (6-mer frequency, TF over GST control)	1.51 fold enrichment (6-mer frequency, TF over GST control)
ACACTG	1.17 fold enrichment (6-mer frequency, TF over GST control)	1.11 fold enrichment (6-mer frequency, TF over GST control)	1.06 fold enrichment (6-mer frequency, TF over GST control)	1.05 fold enrichment (6-mer frequency, TF over GST control)	1.03 fold enrichment (6-mer frequency, TF over GST control)	1.05 fold enrichment (6-mer frequency, TF over GST control)	1.01 fold enrichment (6-mer frequency, TF over GST control)	1.04 fold enrichment (6-mer frequency, TF over GST control)
ATCTCA	1.07 fold enrichment (6-mer frequency, TF over GST control)	1.13 fold enrichment (6-mer frequency, TF over GST control)	1.14 fold enrichment (6-mer frequency, TF over GST control)	1.07 fold enrichment (6-mer frequency, TF over GST control)	1.15 fold enrichment (6-mer frequency, TF over GST control)	1.09 fold enrichment (6-mer frequency, TF over GST control)	1.13 fold enrichment (6-mer frequency, TF over GST control)	1.11 fold enrichment (6-mer frequency, TF over GST control)
TTCTGT	1.39 fold enrichment (6-mer frequency, TF over GST control)	1.42 fold enrichment (6-mer frequency, TF over GST control)	1.29 fold enrichment (6-mer frequency, TF over GST control)	1.15 fold enrichment (6-mer frequency, TF over GST control)	1.26 fold enrichment (6-mer frequency, TF over GST control)	1.29 fold enrichment (6-mer frequency, TF over GST control)	1.19 fold enrichment (6-mer frequency, TF over GST control)	1.38 fold enrichment (6-mer frequency, TF over GST control)
GCTCTT	1.5 fold enrichment (6-mer frequency, TF over GST control)	1.73 fold enrichment (6-mer frequency, TF over GST control)	1.41 fold enrichment (6-mer frequency, TF over GST control)	1.34 fold enrichment (6-mer frequency, TF over GST control)	1.56 fold enrichment (6-mer frequency, TF over GST control)	1.52 fold enrichment (6-mer frequency, TF over GST control)	1.48 fold enrichment (6-mer frequency, TF over GST control)	1.45 fold enrichment (6-mer frequency, TF over GST control)
TGCCCC	1.15 fold enrichment (6-mer frequency, TF over GST control)	1.28 fold enrichment (6-mer frequency, TF over GST control)	1.12 fold enrichment (6-mer frequency, TF over GST control)	1.21 fold enrichment (6-mer frequency, TF over GST control)	1.18 fold enrichment (6-mer frequency, TF over GST control)	1.18 fold enrichment (6-mer frequency, TF over GST control)	1.3 fold enrichment (6-mer frequency, TF over GST control)	1.24 fold enrichment (6-mer frequency, TF over GST control)
TGTAAA	1.23 fold enrichment (6-mer frequency, TF over GST control)	1.22 fold enrichment (6-mer frequency, TF over GST control)	1.24 fold enrichment (6-mer frequency, TF over GST control)	1.16 fold enrichment (6-mer frequency, TF over GST control)	1.13 fold enrichment (6-mer frequency, TF over GST control)	1.1 fold enrichment (6-mer frequency, TF over GST control)	1.2 fold enrichment (6-mer frequency, TF over GST control)	1.03 fold enrichment (6-mer frequency, TF over GST control)
